This is a sample that favours compounds with a hit; in the whole collection about 11% have one here.
Pf growth 48h – inhibits P. falciparum growth in the first generation, 48 h. AID 504832. P. falciparum luciferase growth in erythrocytes, 48 h. Potency, µM (series often up to 28.7 µM), hits mostly inhibitors. 5.9% of 310,000 active
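Luciferase-expressing P. falciparum in infected erythrocytes (2% hematocrit, 0.1% parasitemia final) in RPMI 1640/0.5% Albumax were exposed to compound for 48 hours at 37 C, 5% CO2; growth read as luminescence.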
HCV inhibitor – inhibitors of hepatitis C virus infection | Huh7.5.1 HCVcc-Cre infection, luciferase reporter, 44 h | Potency, µM (top dose mostly 41.8 µM), most hits filed as inhibitors | 3.4% of 340,000 active | AID 651820
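HCVcc-Cre virus at an moi near 0.5 was added right after compound to cells cultured 4 h from seeding (1,000 cells/well). Luciferase activity was determined 44 h later, 15 min after substrate addition at RT.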
Pf growth 96h – inhibits malaria parasite growth, 96 h; P. falciparum luciferase reporter growth, 96 h; Potency, µM (top dose mostly 28.7 µM), hits mostly inhibitors; 6.9% of 320,000 active; AID 504834
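Two parasite generations (96 h, 37 C, 5% CO2) of compound exposure in infected erythrocytes (0.05% parasitemia, 2% hematocrit). Luciferase-reporter P. falciparum; decreased luminescence indicates inhibited growth, aimed at apicoplast-acting delayed death.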
AMA1 RON2 block – AMA1-RON2 (P. falciparum) interaction inhibition; AlphaScreen AMA1-biotinylated RON2 peptide binding; Potency, µM (series often up to 58.2 µM), hits mostly inhibitors; 0.2% of 360,000 active; note: nearly all actives have a fitted effect of over 45% in size
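AMA1 (3D7) with his tag at 25 nM final met compounds first, then biotinylated RON2 peptide at 25 nM; detection used donor plus acceptor beads, 10 µg/mL apiece, read by AlphaScreen after 30 min at room temperature.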
A number is an active result; - = inactive; ? = inconclusive; . = not tested or not shown; [ ] = another dose, or the depositor's remark. Calls come from the whole dose curve; as a rule, active = well fitted curve in the direction sought with a large enough effect; inconclusive = small, poorly fitted or top-dose-only effect, or another doubt; inactive = no such curve, though single readings can be large; an effect the other way counts as inactive or inconclusive.

SMILES	Pf growth 48h	HCV inhibitor	Pf growth 96h	AMA1 RON2 block
CC1CC(C)CN(C(=O)CN2C(=O)NC3(CCCCCC3)C2=O)C1 (stereo not given)	.	-	.	-
COc1ccc(-c2nc(CCNS(=O)(=O)c3ccc4c(c3)OCCO4)cs2)cc1	-	11µM	?	-
CCc1ccccc1NC(=O)CNC(=O)c1cn(Cc2ccccc2)nc1-c1cccnc1	?	-	5.9µM	-[11.6 µM]
CC(C)c1onc(C(=O)N2CCN(c3ccc(F)cc3)CC2)c1[N+](=O)[O-]	?	-	?	-
CC[C@]12c3[nH]c4ccccc4c3CCN1C(=O)C(CC(=O)NCCCN(C)C)C[C@@H]2C(=O)N1CCN(C(=O)C2CC2)CC1 (stereo not given in full)	.	-	.	-
CCCCNCc1cc(Cl)c(OCCC)c(OCC)c1	.	.	8.3µM	-
CCC(=O)N1CCN(c2ccc(NC(=O)c3ccc([N+](=O)[O-])o3)cc2)CC1	10µM	?	-	-
COc1ccc(C2CC(=O)Oc3c(C(CCN4CCN(c5ccccc5)CC4)c4ccc(N(C)C)cc4)c(OC)cc(OC)c32)cc1 (stereo not given)	9.3µM	-[8.37 µM]	10µM	11µM
COc1cc(C2c3c(-c4cc(Cl)c(C)cc4O)n[nH]c3C(=O)N2Cc2cccnc2)ccc1O (stereo not given)	8.28µM	-	.	-
CCn1c(SCc2ccc(C(=O)Nc3nccs3)cc2)nnc1-c1ccc(N)cc1	10.4µM	?	.	-
CCOC(=O)N1CCN(C(=O)C2CCN(S(=O)(=O)CC)CC2)CC1	-	-	1.65µM	-
CCn1c(SCC(=O)Nc2cccc(S(=O)(=O)N(C)c3ccccc3)c2)nnc1C1CC1	?	-	?	-[11.6 µM]
CCC1=C(OC(=O)N(CC)CC)N2C(=O)OC(=NCC3CC3)[C@]2(C)[C@H]2C1=CC[C@H]1C(=O)N(CC)C(=O)[C@H]12	10.4µM	-[8.37 µM]	?	-
COc1ccc(-c2csc(C)n2)cc1	-	-	?	-
COc1ccc2c3c([nH]c2c1)[C@H]1C[C@H]2[C@H](C[C@@H](O)[C@H](OC)[C@H]2C(=O)O)CN1CC3	-	-	-	-
C=CCN(C(=O)c1ccccn1)C(C(=O)NCc1ccccc1)c1ccccc1F (stereo not given)	-	-	-	-
CC1(c2ccc3ccccc3c2)NC(=O)N(CC(=O)N2CCN(Cc3ccc(C#N)cc3)CC2)C1=O (stereo not given)	?	1.3µM	-	-
COc1cc(/C=C(\NC(C)=O)C(=O)N2CCCCC2)ccc1OC(C)=O	-	-	-	-
Cc1ccc(CNC(=O)c2ccc(CS(=O)(=O)c3ccccc3)o2)cc1	-	-	4.7µM	-
O=C(CNC(=O)c1ccc(Cl)cc1)NCCCn1ccnc1	10.4µM	-	?	-
CCOc1ccc(C(=O)Nc2ccc(S(=O)(=O)N3C[C@@H]4C[C@@H](C3)c3cccc(=O)n3C4)cc2)cc1	?	1µM	2.9µM	?
COC(=O)c1cc(S(=O)(=O)N(Cc2ccccc2)C(C)(C)C)c[nH]1	-	-	?	-
CN(CCc1ccccc1)C(c1ccnc2ccccc12)c1nnnn1-c1ccc2c(c1)OCCO2 (stereo not given)	.	.	.	-
CCOC(=O)c1c(N)n(CCCOC(=O)c2ccco2)c2nc3ccccc3nc12	-	11µM	?	-
CCC1=C(OC(=O)N(CC)CC)N2C(=O)OC(=NCC3CC3)[C@]2(C)[C@H]2C1=CC[C@H]1C(=O)N(C)C(=O)[C@H]12	8.28µM	-	10.4µM	-
SMILES	Pf growth 48h	HCV inhibitor	Pf growth 96h	AMA1 RON2 block
COc1ccc(CCn2c(=N)c(C(=O)NCCN3CCOCC3)cc3c(=O)n4cccc(C)c4nc32)cc1OC	0.74µM	?	0.41µM	-
O=C(NCC(c1ccccc1Cl)N1CCCC1)C1CCN(C(=O)Nc2ccccc2)CC1 (stereo not given)	?	-	?	-
CCCCn1c(SCC(=O)Nc2ccc(OC)cc2)nc2ccc(N3CCOCC3)cc2c1=O	?	-	?	-
CC1CCc2c(C(=O)OCC(=O)Nc3cccc(S(=O)(=O)N4CCCCCC4)c3)csc2C1 (stereo not given)	-	7.08µM	-	-
CC(=O)N1CCN(C(=O)CN2C(=O)NC(C)(c3ccc4ccccc4c3)C2=O)CC1 (stereo not given)	-	-	?	-[11.6 µM]
CN1CCN(S(=O)(=O)c2ccc(Nc3ccc(F)cc3)c([N+](=O)[O-])c2)CC1	-	-[8.37 µM]	-	-
O=C(OCC(=O)c1ccccc1Br)c1ccccn1	-	-	8.28µM	?
CCc1c(C)sc(NC(=O)CN2CCN(C(=O)c3ccco3)CC2)c1C(=O)OC	?	11.2µM	-	-
CCCOc1ccc(CC(=O)N/N=C\c2ccc(F)cc2)cc1	-	-	-	-
CCCCNC(=O)C1C(c2ccccc2)=Nc2ccccc2N1C(=O)c1ccc(C)cc1 (stereo not given)	.	.	.	-
CCN(Cc1ccncc1)C(=S)Nc1ccccc1	-	-	2.9µM	-
Cc1ccc(Cl)cc1N1CCN(C(=O)CN(C2CCCCC2)S(C)(=O)=O)CC1	?	?	10.4µM	-
Cn1cccc1Cc1nnc(SCC(=O)Nc2cccc(Cl)c2)n1-c1ccc(F)cc1	?	-	8.3µM	-
CCOc1cccc(=O)c2c(C)n(C)c(C)c12	?	?	?	-
CC1CCCCN1CCCNc1ccc(C(CC(N)=O)NC(=O)Cc2ccc(Cl)cc2)cc1[N+](=O)[O-] (stereo not given)	-	-	-	-
Cc1ccc(CNC(=O)C2CN(S(C)(=O)=O)c3cc(Cl)ccc3O2)cc1 (stereo not given)	-[1.15 µM]	-	-[1.15 µM]	-
CN1/C(=C\C=C\C2=[N+](C)c3ccc4ccccc4c3C2(C)C)C(C)(C)c2ccccc21	1.31µM	.	0.329µM	.
CCC1CCCCN1CCCNC(=O)CNC(=O)c1nn(-c2ccc(OC)c(Cl)c2)c(=O)c2ccccc12 (stereo not given)	5.2µM	?	?	-
CCSc1nsc(NC(=O)Nc2cccc(F)c2)n1	5.86µM	10µM	-	-
COc1ccccc1NC(=O)N(Cc1ccco1)Cc1cc2cccc(C)c2[nH]c1=O	?	-	13µM	-
OC(c1ccc(F)c(F)c1)c1nc(-c2cccc(C(F)(F)F)c2)cs1 (stereo not given)	.	.	.	-
N#Cc1c(N)nc(SCc2ccncc2)c(C#N)c1-c1cccs1	?	0.56µM	?	-
COc1cccc(=O)c2c(C)n(-c3cc(C)cc(C)c3)c(C)c12	3.3µM	-	2.6µM	-
CC(=O)O[C@H]1C[C@@H]2CC[C@@H]3[C@H](CC[C@]4(C)C(=O)CC[C@@H]34)[C@@]2(C)C[C@@H]1OC(C)=O	?	-	?	-
O=C1NC2(CCCCC2)C(=O)N1/N=C/c1ccc(O)cc1O	.	-	?	-
SMILES	Pf growth 48h	HCV inhibitor	Pf growth 96h	AMA1 RON2 block
CC1(C)Cc2c(sc(NC(=O)c3ccc(C(=O)c4ccccc4)cc3)c2C#N)C(C)(C)N1	-	-	?	-
CS(=O)(=O)N1CCC(C(=O)NCc2ccncc2)CC1	-	-	-	-
COc1cc(-c2nc(CCNC(=O)c3ccco3)cs2)cc(OC)c1OC	?	-	10µM	-
COc1ccc(-n2nc(C(=O)NCC(=O)N3CCN(c4ccccc4)CC3)c3ccccc3c2=O)cc1OC	-	-	-	-
COc1ccc(-n2nc(C(=O)NCC(=O)N3CCN(c4ccccc4OC)CC3)c3ccccc3c2=O)cc1OC	1.7µM	-	?	-
COc1ccc2c3c([nH]c2c1)C1CC2C(CC(O)C(OC)C2CO)CN1CC3 (stereo not given)	-	-	-	-
COc1ccc(NC(=O)CSc2nc(N)c(NC(=O)c3ccccc3F)c(=O)[nH]2)cc1	-	.	-	-
O=[N+]([O-])c1cc(C(F)(F)F)cc([N+](=O)[O-])c1NCCNC(=S)Nc1cccc(F)c1	-	?	?	-

Source: PubChem BioAssay (National Center for Advancing Translational Sciences (NCATS))
